The record followed here is PubChem BioAssay.

Test [1] in a line: antimalarial activity against Dd2 strain (AID 2302;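 active = growth inhibition above 50% at the single 2 µM test dose, taken to imply half-maximal potency below 2 µM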;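 note: 0% = DMSO untreated growth and 100% = chloroquine plus artemisinin killed control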). Particulars: P. falciparum Dd2 in RBCs, LDH growth readout, 72 h; at 2 µM; stronger effect = higher value.
The nature of test [2]: human hepatoma cell viability loss – ATP luminescence, cytotoxicity control for P. falciparum antimalarial project, primary screen (AID 2303;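 active = inhibition above 50%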;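 note: 0% = DMSO wells and 100% = digitonin-killed cells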). Particulars: HepG2 viability, 24-48 h, at 10 µM, stronger effect = higher value.
Test [3] addresses L-lactate dehydrogenase (Plasmodium falciparum (isolate CDC / Honduras)) (UniProt Q27743). The test is described as follows: PfLDH activity inhibition – cell lysate, 3D7 strain, counter-screen for P. falciparum growth inhibition project (AID 2304).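 Note: 0% = vehicle and 100% = reference inhibitor.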 The settings on record: P. falciparum 3D7 crude extract, LDH APAD/NBT absorbance; at 2 µM; stronger effect = higher value.
Test [4] is described as follows: inhibition of 3D7 malaria parasite growth – strain 3D7 (AID 2306).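 Note: 0% = DMSO wells and 100% = chloroquine plus artemisinin control wells.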 Particulars: P. falciparum 3D7 erythrocytic growth, LDH absorbance, 72 h; at 2 µM; stronger effect = higher value.
In test [5] the target is Calcium-dependent protein kinase 1 (Plasmodium falciparum (isolate 3D7)) (UniProt P62344). Put plainly: PfCDPK1 kinase inhibitors, biochemical, TCAMS library (AID 1159585; cut-off not given, nearly all actives have IC50 up to about 0.98 µM;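 note: inhibitors leave more ATP so luminescence rises with inhibition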). The settings on record: recombinant PfCDPK1, Kinase-Glo ATP depletion luminescence.
Test [6] concerns the target Plasmodium falciparum protein kinase 6 (PK6, PF3D7_1337100) (UniProt Q8IDW1). The test is described as follows: PfPK6 kinase inhibitors, biochemical, TCAMS library (AID 1159586). Particulars: recombinant PfPK6, Kinase-Glo ATP depletion luminescence.
Test [7] concerns the target Protein kinase 7 (PK7), Plasmodium falciparum 3D7 (PF3D7_0213400) (UniProt Q7YTF7). Put plainly: inhibition of Plasmodium PK7 catalytic activity – biochemical, TCAMS antimalarial set, Kinase-Glo luminescence (AID 1159587). Particulars: recombinant PfPK7, Kinase-Glo ATP depletion luminescence.
Test [8] addresses Calcium-dependent protein kinase 4 (Plasmodium falciparum (isolate 3D7)) (UniProt Q8IBS5). Put plainly: PfCDPK4 kinase inhibitors, biochemical, TCAMS library (AID 1159588; cut-off not given, nearly all actives have IC50 up to about 0.91 µM). The settings on record: recombinant PfCDPK4, Kinase-Glo ATP depletion luminescence.

Values without a mark were called inactive. For some of these results: Potency and affinity values are given separately. Activity calls are given as the source filed them. Unless noted, the rule behind the calls is not given here.

L-lactate dehydrogenase (Plasmodium falciparum (isolate CDC / Honduras)), sequence (Q27743 whole entry, looked up): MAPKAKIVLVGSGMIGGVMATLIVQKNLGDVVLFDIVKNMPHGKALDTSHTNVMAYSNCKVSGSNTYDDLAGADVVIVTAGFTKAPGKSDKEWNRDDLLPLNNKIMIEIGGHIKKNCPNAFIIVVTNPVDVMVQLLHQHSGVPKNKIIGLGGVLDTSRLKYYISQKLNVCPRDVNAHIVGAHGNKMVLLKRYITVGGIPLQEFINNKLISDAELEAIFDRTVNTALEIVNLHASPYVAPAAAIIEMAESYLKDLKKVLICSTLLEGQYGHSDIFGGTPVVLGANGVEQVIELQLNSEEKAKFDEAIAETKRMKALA
Calcium-dependent protein kinase 4 (Plasmodium falciparum (isolate 3D7)), sequence (Q8IBS5 whole entry, looked up): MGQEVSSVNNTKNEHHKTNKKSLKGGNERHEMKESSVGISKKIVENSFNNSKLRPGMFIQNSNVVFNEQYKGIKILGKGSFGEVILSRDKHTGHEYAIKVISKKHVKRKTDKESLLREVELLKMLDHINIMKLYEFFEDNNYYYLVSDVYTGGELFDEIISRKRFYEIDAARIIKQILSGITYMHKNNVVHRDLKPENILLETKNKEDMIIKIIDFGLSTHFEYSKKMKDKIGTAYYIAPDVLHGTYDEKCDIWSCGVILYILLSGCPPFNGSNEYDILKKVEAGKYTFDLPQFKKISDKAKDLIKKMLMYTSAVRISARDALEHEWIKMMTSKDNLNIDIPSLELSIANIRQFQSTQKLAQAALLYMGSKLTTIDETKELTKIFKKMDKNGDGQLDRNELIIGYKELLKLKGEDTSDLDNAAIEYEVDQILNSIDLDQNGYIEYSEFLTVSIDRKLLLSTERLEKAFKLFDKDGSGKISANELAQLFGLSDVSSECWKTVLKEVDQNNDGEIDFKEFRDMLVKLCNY
Protein kinase 7 (PK7), Plasmodium falciparum 3D7 (PF3D7_0213400), sequence (Q7YTF7 1-343): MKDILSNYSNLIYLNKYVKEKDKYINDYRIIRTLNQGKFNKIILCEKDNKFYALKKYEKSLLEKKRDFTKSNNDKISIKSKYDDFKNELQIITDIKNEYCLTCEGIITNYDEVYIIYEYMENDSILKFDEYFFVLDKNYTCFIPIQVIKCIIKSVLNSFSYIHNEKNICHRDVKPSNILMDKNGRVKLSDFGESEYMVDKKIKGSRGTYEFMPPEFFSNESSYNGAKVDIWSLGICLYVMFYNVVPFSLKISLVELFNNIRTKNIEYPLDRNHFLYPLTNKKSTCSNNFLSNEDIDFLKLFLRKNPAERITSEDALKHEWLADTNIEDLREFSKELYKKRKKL
Calcium-dependent protein kinase 1 (Plasmodium falciparum (isolate 3D7)), sequence (P62344 whole entry, looked up): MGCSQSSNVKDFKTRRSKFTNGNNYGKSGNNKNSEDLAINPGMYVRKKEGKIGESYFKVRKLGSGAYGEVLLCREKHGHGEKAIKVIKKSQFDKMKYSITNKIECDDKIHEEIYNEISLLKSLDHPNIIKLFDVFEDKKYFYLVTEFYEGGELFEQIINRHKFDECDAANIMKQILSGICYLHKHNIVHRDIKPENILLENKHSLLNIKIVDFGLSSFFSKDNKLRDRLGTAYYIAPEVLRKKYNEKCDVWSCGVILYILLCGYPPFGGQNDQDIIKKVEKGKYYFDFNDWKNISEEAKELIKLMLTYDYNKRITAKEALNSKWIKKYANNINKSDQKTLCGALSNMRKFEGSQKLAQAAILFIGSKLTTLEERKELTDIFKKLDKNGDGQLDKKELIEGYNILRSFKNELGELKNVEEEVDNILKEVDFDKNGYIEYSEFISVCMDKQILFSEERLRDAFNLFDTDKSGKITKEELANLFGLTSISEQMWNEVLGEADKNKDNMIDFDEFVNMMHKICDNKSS
Plasmodium falciparum protein kinase 6 (PK6, PF3D7_1337100), sequence (Q8IDW1 1-305): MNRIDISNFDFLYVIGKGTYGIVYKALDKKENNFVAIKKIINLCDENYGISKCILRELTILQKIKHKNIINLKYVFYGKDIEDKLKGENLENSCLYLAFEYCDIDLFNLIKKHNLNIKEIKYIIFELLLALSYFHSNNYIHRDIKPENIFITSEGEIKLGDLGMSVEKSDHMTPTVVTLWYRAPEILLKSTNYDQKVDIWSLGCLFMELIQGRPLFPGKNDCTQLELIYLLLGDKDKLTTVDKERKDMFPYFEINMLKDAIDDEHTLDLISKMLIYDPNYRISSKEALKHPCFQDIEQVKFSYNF

`Cc1nccn1CCNC(=O)CN1CCC2(CCC1=O)CC(=O)c1ccccc1O2` (stereo not given): the figures for the growth inhibition in test [1] and in test [4] were 4% and 98% (active), respectively. Besides, the results for the inhibition in test [2] and in test [3] were -7% and 7%, respectively. Also, the outcome in test [5], in test [6], in test [7] and in test [8] was inactive.
Take `Cc1nc(-c2ccc(C#N)cc2)sc1C(=O)NCCCCN1CCC(c2ccc3c(c2OCCO)CCCC3)CC1`: the growth inhibition is 10% in test [1] and 99% (active) in test [4]. The inhibition in test [2] was 14%; in test [3], 6%. Also, the outcome in test [5], in test [6], in test [7] and in test [8] was inactive.
As to `O=C(Nc1ccc(C(=O)N2CCN(CCN3CCN(c4cccc(C(F)(F)F)c4)CC3)CC2)cc1)c1ccc(OC(F)(F)F)cc1`, the growth inhibition in test [1] is 25%; in test [4] it was 95% (active). In addition, the figures for the inhibition in test [2] and in test [3] were 38% and 7%, respectively. Also, the result in test [5], in test [6], in test [7] and in test [8] was inactive.
With `Cc1cccc2[nH]c(-c3cccc(-c4ccc(NC(=O)CS(C)(=O)=O)cc4)c3)nc12`, the growth inhibition in test [1] was 8%; in test [4], 85% (active). For the same compound, the inhibition in test [2] was 3%; in test [3] it was -8%. Moreover, the outcome in test [5], in test [6], in test [7] and in test [8] was inactive.
In the case of `Cc1ccc(O)c(-c2cc(C(=O)Nc3ccc(S(=O)(=O)N4CCCCCC4)cc3)[nH]n2)c1`, the growth inhibition in test [1] is 80% (active); in test [4] it was 100% (active). The inhibition is 25% in test [2] and 4% in test [3]. Moreover, the outcome in test [5], in test [6], in test [7] and in test [8] was inactive.
`COc1cccc(CN2CCCC(OC(c3ccccc3)c3ccccc3)C2)c1O` (stereo not given): the growth inhibition is 73% (active) in test [1] and 90% (active) in test [4]. Moreover, the values for the inhibition in test [2] and in test [3] were 19% and 0%, respectively. For the same compound, the result in test [5], in test [6], in test [7] and in test [8] was inactive.
In the case of `CC(C)(C)S[C@H]1S[C@H](SC(C)(C)C)[C@@H](OC(=O)c2ccccc2)C(OC(=O)c2ccccc2)[C@H]1OC(=O)c1ccccc1` (stereo not given in full), the growth inhibition was 45% in test [1] and 95% (active) in test [4]. For the same compound, the inhibition is -2% in test [2] and 5% in test [3]. Besides, the outcome in test [5], in test [6], in test [7] and in test [8] was inactive.
As to `CC(C)NCc1ccc(-c2cccc(NC(=O)c3cccc(C#N)c3)c2)cc1`, the figures for the growth inhibition in test [1] and in test [4] were 78% (active) and 100% (active), respectively. The inhibition in test [2] is 9%; in test [3], -6%. Besides, the outcome in test [5], in test [6], in test [7] and in test [8] was inactive.
Consider `Cc1cccc2[nH]c(-c3ccc(-c4cccc(CNCCCN5CCCC5=O)c4)cc3)nc12`, for which the growth inhibition was 3% in test [1] and 96% (active) in test [4]. Also, the values for the inhibition in test [2] and in test [3] were 6% and -8%, respectively. In addition, the result in test [5], in test [6], in test [7] and in test [8] was inactive.
Turning to `CC(C)(C)c1ccc(NC(=O)c2cccc(CN3CCCN(Cc4cccc(C#N)c4)CC3)c2)cc1`, the growth inhibition in test [1] is 12%; in test [4], 97% (active). For the same compound, the inhibition was 39% in test [2] and 4% in test [3]. The outcome in test [5], in test [6], in test [7] and in test [8] was inactive.
Consider `Cc1nc(-c2cccc(Nc3nccc(NCC(O)c4ccccc4C(F)(F)F)n3)c2)cs1` (stereo not given), for which the growth inhibition in test [1] is 50% (active); in test [4], 97% (active). Besides, the inhibition is 48% in test [2] and 5% in test [3]. For the same compound, the result in test [5], in test [6], in test [7] and in test [8] was inactive.
On to `Cc1cccc2c(N=NC(=S)N(C)C)c(O)[nH]c12`, for which the results for the growth inhibition in test [1] and in test [4] were 59% (active) and 96% (active), respectively. Further, the values for the inhibition in test [2] and in test [3] were 48% and -5%, respectively. Moreover, the outcome in test [5], in test [6], in test [7] and in test [8] was inactive.
As to `Cc1[nH]c(C)c(-c2ccc(-c3cc(C(F)(F)F)cc(C(F)(F)F)c3)nc2)c(=O)c1Br`, the growth inhibition in test [1] is 96% (active); in test [4], 98% (active). The inhibition was 18% in test [2] and 0% in test [3]. Besides, the outcome in test [5], in test [6], in test [7] and in test [8] was inactive.
In the case of `Nc1ccc(-c2nc3c(ccc4ccccc43)[nH]2)cc1`, the results for the growth inhibition in test [1] and in test [4] were 51% (active) and 84% (active), respectively. Besides, the inhibition in test [2] was -21%; in test [3] it was -1%. The result in test [5], in test [6], in test [7] and in test [8] was inactive.
As for `Cn1cc(CN2CCCC(COC(c3ccccc3)c3ccccc3)C2)cn1` (stereo not given), the growth inhibition in test [1] and in test [4] was 99% (active) throughout. In addition, the inhibition in test [2] was 24%; in test [3] it was 0%. Further, the result in test [5], in test [6], in test [7] and in test [8] was inactive.
On to `Cc1cc(C)n(-c2nc(Nc3cccc(C(F)(F)F)c3)nc(-n3nc(C)cc3C)n2)n1`, for which the growth inhibition was 88% (active) in test [1] and 99% (active) in test [4]. The inhibition was -8% in test [2] and -6% in test [3]. Further, the outcome in test [5], in test [6], in test [7] and in test [8] was inactive.
Regarding `CC1(C)N=C(N)N=C(N)N1OCCNCc1ccc(Cl)cc1`, the growth inhibition in test [1] was -2%; in test [4], 95% (active). Also, the values for the inhibition in test [2] and in test [3] were 5% and -5%, respectively. For the same compound, the result in test [5], in test [6], in test [7] and in test [8] was inactive.
`Cc1ccc(O)cc1Nc1ccnc2cc(-c3csc(CNCCN4CCOCC4)n3)ccc12`: the figures for the growth inhibition in test [1] and in test [4] were 99% (active) and 101% (active), respectively. The inhibition in test [2] is 6%; in test [3], -3%. Moreover, the result in test [5], in test [6], in test [7] and in test [8] was inactive.
Turning to `CC1(C)N=C(N)N=C(N)N1OCCCc1ccccc1`, the results for the growth inhibition in test [1] and in test [4] were 94% (active) and 96% (active), respectively. Further, the inhibition in test [2] is 64% (active); in test [3] it was 1%. Further, the outcome in test [5], in test [6], in test [7] and in test [8] was inactive.
As for `CCOC(=O)c1cccc(N/C(N)=N/c2nc(C)cc(NCCc3ccccc3)n2)c1`, the growth inhibition is 72% (active) in test [1] and 102% (active) in test [4]. Moreover, the results for the inhibition in test [2] and in test [3] were 21% and -6%, respectively. For the same compound, the outcome in test [5], in test [6], in test [7] and in test [8] was inactive.
